# From PubChem
# A selection: hits, their analogues and other compounds. The true share with any hit is near 3.5%.
# Mtb hypoxia rep: reduces hypoxia-regulated biosensor signal in M. tuberculosis; M. tuberculosis hypoxia-regulated fluorescent reporter, fluorescence; fluorescence inhibition, % (concentration not given with the values); actives 0.1% (n = 300,000); in the data active means fluorescence inhibition mostly above about 23%, no sharp cut-off; inactive means mostly below about 17%
# Mtb FBA inh: inhibits M. tuberculosis FBA enzyme; inhibition, % at 1 µM; purified M. tuberculosis FBA, fluorescence read-out; P9WQA3; AID 588726; actives 2.3% (n = 360,000);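 further: 0% = vehicle and 100% = reference inhibitor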
# Mtb UGM inh: blocks M. tuberculosis UGM enzyme; P9WIQ1; inhibition, % at 10 µM; actives 0.06% (n = 320,000); purified UGM, fluorescence polarization probe displacement; in the data active means inhibition above about 10%, passing the limit was not always enough
# Target sequence (P9WIQ1 whole entry, looked up): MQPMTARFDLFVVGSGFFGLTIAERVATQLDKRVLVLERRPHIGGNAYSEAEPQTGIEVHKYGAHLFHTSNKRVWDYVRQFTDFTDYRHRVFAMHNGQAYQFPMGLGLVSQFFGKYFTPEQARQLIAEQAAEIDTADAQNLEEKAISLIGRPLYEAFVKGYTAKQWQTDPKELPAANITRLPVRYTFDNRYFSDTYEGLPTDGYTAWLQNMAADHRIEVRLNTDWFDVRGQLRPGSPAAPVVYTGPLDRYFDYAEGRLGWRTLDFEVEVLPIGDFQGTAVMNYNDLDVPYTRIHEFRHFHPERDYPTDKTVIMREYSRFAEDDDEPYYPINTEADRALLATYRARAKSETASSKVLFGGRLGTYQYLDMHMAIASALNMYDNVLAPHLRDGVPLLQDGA
# FadD28 binding: M. tuberculosis FadD28 bisubstrate binding inhibition; FadD28 bisubstrate probe binding, fluorescence polarization; inhibition, % at 12.5 µM; actives 0.22% (n = 360,000); AID 588549; in the data active means inhibition above about 8.5%, passing the limit was not always enough
# Rv3671c inh: inhibitors of M. tuberculosis serine protease Rv3671c. inhibition, % at 5.96 µM. AID 2606. P9WHR9. actives 0.048% (n = 320,000); in the data active means inhibition above about 38%;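 further: extracellular domain of Rv3671c used as enzyme; 0% = enzyme with DMSO and 100% = no enzyme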
# GDH-TPI counter-1: counter-screen for M. tuberculosis FBA inhibitors: GDH-TPI coupled enzymes | AID 588335 | inhibition, % at 4.8 µM | actives 1.2% (n = 360,000) | GDH-TPI coupled enzyme counterscreen, NADH absorbance; in the data active means inhibition above about 30%;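 further: 0% = DMSO wells and 100% = wells lacking the enzyme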
# Mtb FBA inh conf: confirmation of M. tuberculosis fructose-bisphosphate aldolase inhibitors; inhibition, % at 1 µM; actives 78% (n = 5,600); purified M. tuberculosis FBA, fluorescence read-out; AID 651616; shares compounds with Mtb FBA inh;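 further: 0% = vehicle wells and 100% = reference inhibitor wells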
# GDH-TPI counter-2: counter-screen for M. tuberculosis FBA inhibitors: GDH-TPI coupled enzyme inhibition | actives 81% (n = 5,600) | shares compounds with Mtb FBA inh | AID 652141 | GDH-TPI coupled enzyme counterscreen, fluorescence | inhibition, % at 1 µM; in the data active means inhibition above about 10%
# GDH-TPI DR: counter-screen for M. tuberculosis FBA inhibitors: GDH-TPI dose response; shares compounds with Mtb FBA inh; GDH-TPI coupled enzyme assay, fluorescence, artifact counterscreen; IC50, µM; actives 79% (n = 170); AID 652145; call rule not given here
# The depositor's hits bear a star; . = not tested or not shown; + = active, no number. Unless noted, no stated cut-off is given here; in the data, active means inhibition above about 27%; inactive means the rest.
SMILES,Mtb hypoxia rep,Mtb FBA inh,Mtb UGM inh,FadD28 binding,Rv3671c inh,GDH-TPI counter-1,Mtb FBA inh conf,GDH-TPI counter-2,others
CCOCCCNC(=S)NCCNc1nc2ccc(C)cc2cc1C#N,1,12,-2,-8,-4,-3,.,.,
COc1ccc2cc3cc(C(=O)N4CCN(c5ccccc5)CC4)oc3nc2c1,2,4,-3,0,1,6,.,.,
CCC(C)Sc1cccc(-c2nc3cc(C)ccn3c2NC2CCCCC2)c1 (centres undefined),-3,45*,.,-2,-8,24,140*,133*,
O=c1cc(-c2cccnc2)oc2c1ccc1ccccc12,.,45*,2,-4,-2,0,+,186*,
C=C(C)CNC(=S)NN=Cc1ccc(NC(C)=O)cc1,18,.,.,.,.,.,.,.,
Cc1ccc(-c2cc(C(=O)NCC3(N(C)C)CCCCC3)c3ccccc3n2)o1,.,29*,.,-2,.,26,23,16*,
O=C(CCN1CCN(c2ccccc2)CC1)NN=Cc1ccc(O)c(O)c1O,-3,.,.,.,.,.,.,.,
Cc1ccc2cc(C=NNc3nc4ccccc4[nH]3)c(Cl)nc2c1,6,.,.,.,.,.,.,.,
COc1cc(-c2cc3nc(NC4CCCCC4)ccn3n2)cc(OC)c1OC,.,31*,.,-2,.,11,-8,-7,
Cc1cc(O)ccc1-c1cccc2nccn12,.,49*,.,-6,.,-3,-4,-3,
COc1ccc2oc(=Nc3cc(F)ccc3F)c(C(N)=O)cc2c1,10,21,0,-2,0,5,.,.,
O=C(NNC(=S)Nc1ccc(Br)cc1)c1ccc(N2CCOCC2)c([N+](=O)[O-])c1,-4,5,3,4,7,27,.,.,
CCOC(=O)C=Cc1ccccc1S(=O)(=O)NC(C)(C)C,12,.,.,.,.,.,.,.,
Cc1ccc(-c2cc(C(=O)Nc3ccccc3C(N)=O)c3ccccc3n2)o1,13,3,2,-2,-9,12,.,.,
COc1ccc(CCNc2oc(-c3ccccc3OC)nc2C#N)cc1OC,5,86*,-2,0,15,9,96*,70*,
COc1ccc(-c2cc(C(=O)O)c3sc(N4CCCCC4)nc3n2)cc1OC,9,94*,0,1,-2,20,109*,67*,
Cc1cc(C)nc(SCC(=O)NN=Cc2cccs2)n1,10,.,.,.,.,.,.,.,
Cc1ccc(S(=O)(=O)Oc2ccc(C=N/N=C3/NC(=O)C(CC(=O)O)S3)cc2)cc1[N+](=O)[O-] (centres undefined),2,.,.,.,.,.,.,.,
Cc1c(Cc2ccccc2)c(=O)oc2cc(OCC(=O)N[C@@H](Cc3ccccc3)C(=O)O)ccc12,.,92*,-2,-4,5,10,165*,136*,
N#Cc1ccc(-c2ccc3c(c2)OCO3)nc1SCC(=O)OCc1ccccc1,8,60*,2,-1,-24,5,67*,44*,
COCCCNC(=O)c1cc2c(-c3cccc(OC)c3)nn(C)c2s1,-5,89*,2,-7,-9,11,119*,107*,
CCN(Cc1ccccc1)c1ccc(C=NNS(=O)(=O)c2cccc([N+](=O)[O-])c2)cc1,5,.,.,.,.,.,.,.,
CCOC(=O)c1cnn2c(C)cc(-c3ccccc3)nc12,-7,54*,-1,-2,-6,17,+,+,
Cc1csc(NC(=O)c2cc3c(s2)-c2ccccc2OC3)n1,1,39*,0,-5,-15,19,123*,102*,
CCCCN(C)Cc1c(C)[nH]c2ccc(OCC)cc2c1=O,7,35*,-1,-3,3,27,5,-5,
SMILES,Mtb hypoxia rep,Mtb FBA inh,Mtb UGM inh,FadD28 binding,Rv3671c inh,GDH-TPI counter-1,Mtb FBA inh conf,GDH-TPI counter-2,others
C/C(C=NNC(=O)CSc1nc(C)cc(C)n1)=C\c1ccccc1,15,.,.,.,.,.,.,.,
Cc1ccc(NC(=O)CN(C)CC(=O)Nc2ccccc2C(=O)Nc2ccccc2)cc1,7,73*,0,1,-5,0,6,-4,
CN(C)c1ccc(C=NNS(=O)(=O)c2ccc(Br)cc2)cc1,12,.,.,.,.,.,.,.,
CCCCNC(=O)c1c(N)n(Cc2ccc3c(c2)OCO3)c2nc3ccccc3nc12,1,30*,3,2,-8,18,65*,55*,
C[C@]12c3[nH]c4cc(-c5ccco5)ccc4c3CCN1C(=O)[C@@H](CC(=O)NCC13CC4CC(CC(C4)C1)C3)C[C@@H]2C(=O)N1CCOCC1,-8,15,.,-1,.,9,.,.,
CCCn1nc2cc(C(=O)NCc3ccc(OC)cc3)ccc2c1OCC,1,48*,0,-1,1,3,60*,32*,
Cc1nc2c(n1O)CCCC2=NO,-1,.,.,.,.,.,.,.,
CCCc1nnc(NC(=O)C(=O)NCCN(CC)CC)s1,-1,-1,.,-1,.,3,.,.,
COc1cc2[nH]c(C(=O)N3CCN(c4ccccc4F)CC3)cc2c(OC)c1OC,-4,44*,-2,0,-3,11,+,+,
COc1ccc(NN=Cc2c(C(=O)O)ccc3ccccc23)cc1,4,.,.,.,.,.,.,.,
CC(=O)N1CCC2(CC1)CC(=O)c1cc(OCC(=O)N3CCC4(CC3)OCCO4)ccc1O2,4,58*,6,-3,-6,9,27*,25*,
CC(=O)NN=C(C)C1COc2ccccc2O1 (centres undefined),12,.,.,.,.,.,.,.,
CCOc1cccc(-c2cnc3cccnn23)c1,.,73*,.,-4,.,16,-3,-6,
CCCCC1OC2(C)OC(=N)C1(C#N)C(C#N)(C#N)C2c1ccccc1 (centres undefined),1,78*,0,0,-3,11,116*,83*,
COc1cccc(OCc2cc(C=NNc3ccc(C(=O)O)cc3)ccc2OC)c1,12,.,.,.,.,.,.,.,
Cc1c(OCC(=O)C(C)(C)C)ccc2c3c(c(=O)oc12)CCCC3,6,22,2,1,-11,9,.,.,
CCCCn1c(N)c(C(=O)OCCOC)c2nc3ccccc3nc21,3,55*,3,-2,1,3,31*,17*,
COc1ccc(C(C)=NNC(=O)CNC(=O)/C=C\c2ccccc2OC)c(OC)c1,8,.,.,.,.,.,.,.,
NS(=O)(=O)c1ccc(CCNC(=O)c2cc(-c3ccccc3)nc3ccccc23)cc1,5,2,1,-3,-12,7,.,.,
